Bioassay records as filed in PubChem BioAssay.
Wnt act – activates Wnt/beta-catenin signaling in a reporter cell assay. activator, plate reader. activation, % at 9.35 µM. 1.2% of 300,000 active; in the data active means activation above about 30%, passing the limit was not always enough; inconclusive means no clear call, values can overlap the other calls
HIV Env fusion – inhibitors of HIV Env-mediated cell fusion. AID 651610. inhibition, % at 12.3 µM. 1.1% of 360,000 active. HeLa-JRFL Env/CEM21 cell fusion, luciferase;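 active means mean replicate inhibition score of at least 50 and every replicate individually at or above 50; inconclusive means only one of the two criteria met; inactive means mean below 50 and not all replicates reaching 50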
miR122 inh – blocks miR-122 activity in Huh7 sensor cells; Huh7 miR-122 Renilla luciferase sensor, 48 h; neutral wells = 0, positive control = 100; activation (reporter increase), % at 12.5 µM; 0.3% of 340,000 active;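 active means mean replicate activation score at least 90 and every replicate individually at or above 90; inconclusive means only one of the two criteria met; inactive means neither criterion met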;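 further: higher luciferase means less miR-122 activity so hits act as miR-122 inhibitors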
esBAF inh – blocks esBAF chromatin remodeling in mouse ES cells | reporter increase, % at 12.5 µM | 2% of 350,000 active | Bmi1-luciferase knock-in reporter, 24 h; 100% = twice the neutral-well signal | AID 602393; in the data active means activation above about 40%; inconclusive means no clear call, values can overlap the other calls;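 further: a rise in the Bmi1 reporter signal indicates esBAF inhibition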
MITF TRPM1 HTS – activators of MITF-driven TRPM1 promoter activity in SK-MEL-5 cells | SK-MEL-5 TRPM1-promoter luciferase, 24 h; % of positive control, neutral wells = 0 | activation, % at 12.5 µM | 0.75% of 300,000 active;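 active means mean activation of at least 80% with every replicate also reaching 80%; inconclusive means mean reaches 80% but some replicate falls short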
Of the large screens only hits and unclear results are named; the others gave an inactive call; [ ] = dose if it differs, or a comment. The list is not random: actives were taken first. Their share in the collection is about 3.4%.

Cn1cccc1-c1nc2ccc([N+](=O)[O-])cc2[nH]1	esBAF inh inconclusive, MITF TRPM1 HTS 99
O=C(Cn1cnc2ccccc2c1=O)c1ccc2ccccc2c1	none (no result: Wnt act, HIV Env fusion)
O=C(NNC(=S)Nc1ccccc1Cl)c1ccccc1Br	esBAF inh 66
Cc1ccc(NC(=O)c2cc3ccccc3oc2=O)cc1S(=O)(=O)N(C)C	none (no result: Wnt act, HIV Env fusion, esBAF inh)
COc1ccc(S(=O)(=O)Nc2cccc(C)c2C)c2cccnc12	none (no result: miR122 inh)
COc1ccc(CC(=O)OCC(=O)c2c[nH]c3ccccc23)cc1	none (no result: miR122 inh)
CCN1C(=C2C(=O)c3ccccc3C2=O)C=Cc2ccccc21	esBAF inh 44.3 (no result: Wnt act, MITF TRPM1 HTS)
NC(CCc1ccccc1)c1csc(NC(=O)Nc2ccccc2Oc2ccccc2)n1 (configuration not stated)	HIV Env fusion 90 (no result: miR122 inh, MITF TRPM1 HTS)
C[C@H]1CN([C@@H](C)CO)S(=O)(=O)c2ccc(-c3cccnc3)cc2O[C@H]1CN(C)Cc1cncnc1	none (no result: Wnt act, MITF TRPM1 HTS)
Cc1ccc(S(=O)(=O)N(C)C[C@@H]2Oc3c(NS(=O)(=O)c4ccc(Cl)cc4)cccc3C(=O)N([C@H](C)CO)C[C@@H]2C)cc1	none (no result: Wnt act, MITF TRPM1 HTS)
C[C@@H]1CCCCO[C@@H](CN(C)C(=O)Nc2cccc3ccccc23)[C@@H](C)CN([C@H](C)CO)C(=O)c2cc(NC(=O)Nc3ccc4c(c3)OCO4)ccc2O1	none (no result: Wnt act, MITF TRPM1 HTS)
CCN1[C@@H]2c3ccc(-c4cccc(F)c4)c(=O)n3C[C@@H]2[C@@H](CO)[C@@H]1C(=O)N1CCCCC1	none (no result: Wnt act, miR122 inh, MITF TRPM1 HTS)
C[C@H]1CN([C@@H](C)CO)C(=O)Cc2cc(NC(=O)Nc3ccc(C(F)(F)F)cc3)ccc2O[C@H]1CN(C)Cc1ccc(C(F)(F)F)cc1	none (no result: Wnt act, MITF TRPM1 HTS)
CO[C@H]1CN(C)C(=O)c2ccc(NC(=O)NC(C)C)cc2OC[C@@H](C)N(Cc2cncnc2)C[C@@H]1C	none (no result: Wnt act, HIV Env fusion, MITF TRPM1 HTS)
O=C(NC12CC3CC(CC(C3)C1)C2)c1cccc([N+](=O)[O-])c1	none
CC1(C)CC(=O)c2cnc(NC3CC3)nc2C1	none
CCOC(=O)c1nn(-c2ccc(C)c(C)c2)cc1O	esBAF inh 46, MITF TRPM1 HTS inconclusive (no result: Wnt act)
CSc1ccc(/C=N/NC(=O)c2ccccc2Cl)cc1	esBAF inh 79
N=c1nc2n(cc1F)C1OC(CO)C(O)C1O2 (configuration not stated)	HIV Env fusion 68.9 (no result: esBAF inh, MITF TRPM1 HTS)
COc1ccc([C@H]2Cc3cc(O)cc(O)c3C(=O)O2)cc1O	Wnt act 41
CCNC(=O)C[C@@H]1CC[C@@H]2[C@H](COC[C@@H](O)CN2C(=O)Nc2cccc(OC)c2)O1	none (no result: Wnt act, HIV Env fusion, MITF TRPM1 HTS)
COc1cccc(C(=O)Nc2ccc3[nH]c(=O)[nH]c3c2)c1OC	HIV Env fusion 60
COc1cccc(C=NNc2nc3ccccc3s2)c1OC	Wnt act 50.9 (no result: esBAF inh)
CCCC(=O)Nc1ccc2c(c1)C(=O)N(C)C[C@@H](OC)[C@H](C)CN(CC1CCCC1)[C@@H](C)CO2	none (no result: Wnt act, miR122 inh, MITF TRPM1 HTS)
COc1ccc(C(=O)N[C@H](C(=O)Nc2nc3ccccc3[nH]2)C(C)C)cc1	miR122 inh 116.9
C[C@@H]1CN([C@H](C)CO)C(=O)c2cc(NS(=O)(=O)c3ccc(Cl)cc3)ccc2O[C@@H](C)CCCCO[C@H]1CN(C)S(=O)(=O)c1cccs1	HIV Env fusion 63[16.7 µM] (no result: Wnt act, MITF TRPM1 HTS)
CCOc1ccc(CNc2ccc3c(c2)nc(C)n3C)cc1	none (no result: Wnt act, HIV Env fusion, esBAF inh)
CCNC(=O)CSc1nc(-c2ccc(F)cc2)cs1	none (no result: miR122 inh, esBAF inh)
O=C(OCc1ccccc1)N1CCC2CC1c1ccc(N3CCOCC3)cc12 (configuration not stated)	esBAF inh 46.5 (no result: MITF TRPM1 HTS)
O=S(=O)(c1ccc(F)cc1)N(CCO)CC(O)Cn1c2ccccc2c2ccccc21 (configuration not stated)	HIV Env fusion 66 (no result: Wnt act)
CCCNC(=O)Nc1ccc2c(c1)C(=O)N(C)C[C@H](OC)[C@@H](C)CN(Cc1ccc(-c3ccccn3)cc1)[C@@H](C)CO2	esBAF inh 96.7 (no result: Wnt act, miR122 inh, MITF TRPM1 HTS)
c1cncc(-c2noc(CC3CCCCC3)n2)c1	esBAF inh 42 (no result: Wnt act)
Cn1nnc(NC(=O)c2ccc3ccccc3c2)n1	none (no result: Wnt act, HIV Env fusion)
O=C(Nc1ccccc1)c1cc(C2CCCN(C(=O)CCc3ccccc3)C2)on1 (configuration not stated)	esBAF inh 64 (no result: MITF TRPM1 HTS)
Cc1ccc(S(=O)(=O)Nc2ccc3c(c2)C(=O)N([C@H](C)CO)C[C@@H](C)[C@H](CN(C)CC2CC2)OCCCC[C@@H](C)O3)cc1	none (no result: Wnt act, MITF TRPM1 HTS)
COC(=O)C12OCC34C(CC5C(C)=C(O)C(=O)CC5(C)C3C(O)C1O)OC(=O)C(OC(=O)C=C(C)C)C24 (configuration not stated)	HIV Env fusion 64 (no result: esBAF inh, MITF TRPM1 HTS)
Cc1ccc2c(c1)sc1nc(=O)n(-c3ccccc3)c(=O)n12	Wnt act 54.8 (no result: miR122 inh, esBAF inh)
COc1nc(Nc2ccc(C(C)C)cc2)nc(OC)n1	esBAF inh 57.7 (no result: Wnt act, HIV Env fusion)
COc1ccccc1-c1ccc(OCCCN2CCC(C(O)(c3ccccc3)c3ccccc3)CC2)cc1	HIV Env fusion 97 (no result: miR122 inh, esBAF inh, MITF TRPM1 HTS)
Cc1cccc(-c2noc(CCC(=O)NCc3ccccc3)n2)c1	none (no result: MITF TRPM1 HTS)
COc1cccc(-c2ccc3c(c2)[C@@H]2[C@@H](CCN2C(=O)c2ccccn2)[C@H](CO)N3)c1	none (no result: Wnt act, HIV Env fusion, MITF TRPM1 HTS)
CN(C)c1ccc(/C=N/OC(=O)Nc2ccccc2)cc1	Wnt act 52.3 (no result: miR122 inh)
O=C(Nc1ccc(Cl)cc1F)c1cccc2ccccc12	esBAF inh 47 (no result: MITF TRPM1 HTS)
CC(O)(c1cccc(F)c1)c1nc(-c2ccc(Cl)cc2)cs1 (configuration not stated)	none (no result: MITF TRPM1 HTS)
CC1(C)NC(=O)N(CCOCCOc2cccc(Oc3ccccc3)c2)C1=O	HIV Env fusion 60.2 (no result: Wnt act)
Cc1ccc(NC(=O)c2ccc3nccnc3c2)c(C)c1	MITF TRPM1 HTS 99
Cc1ccc2nc(N(CCCN(C)C)C(=O)c3ccc4ncsc4c3)sc2c1	esBAF inh 51.7
COc1ccccc1C#Cc1ccc([C@@H]2[C@H]3CN(C(=O)C4CC4)CCCCN3[C@H]2CO)cc1	none (no result: Wnt act, HIV Env fusion, esBAF inh, MITF TRPM1 HTS)
Cc1noc(C)c1NC(=O)Nc1ccc2c(c1)CC(=O)N([C@H](C)CO)C[C@@H](C)[C@H](CN(C)C(=O)Nc1c(C)noc1C)O2	none (no result: Wnt act, MITF TRPM1 HTS)
CCCNC(=O)N(C)C[C@@H]1Oc2ncc(-c3ccccc3F)cc2C(=O)N([C@@H](C)CO)C[C@@H]1C	none (no result: Wnt act, MITF TRPM1 HTS)
COc1ccc(-c2csc(Nc3ccc(C)cn3)n2)cc1	none (no result: miR122 inh, esBAF inh)
CCOC(=O)c1ccc(NC(=O)C23CCC(C)(C(=O)O2)C3(C)C)cc1 (configuration not stated)	esBAF inh 55 (no result: Wnt act)
O=[N+]([O-])c1ccc2nc(-c3ccccc3)[nH]c2c1	Wnt act 68, MITF TRPM1 HTS 103 (no result: esBAF inh)
NC(=O)c1cccc(-c2coc3c(C(=O)NCc4ccccc4)cccc23)c1	esBAF inh 50 (no result: MITF TRPM1 HTS)
Cc1ccc(NC(=O)COC(=O)c2nn(-c3ccc(Cl)cc3)cc2O)cc1	esBAF inh 49
C[C@H]1CN([C@@H](C)CO)C(=O)c2cccc(NC(=O)Nc3cccc4ccccc34)c2O[C@H]1CN(C)S(=O)(=O)c1ccccc1	none (no result: Wnt act, MITF TRPM1 HTS)
COc1cc(NS(=O)(=O)c2cccc3nsnc23)cc(OC)c1	none (no result: Wnt act, HIV Env fusion)
COc1ccc(S(=O)(=O)Nc2ccc3c(c2)C(=O)N([C@@H](C)CO)C[C@@H](C)[C@H](CN(C)C(=O)Nc2ccc4c(c2)OCO4)OCCCC[C@H](C)O3)cc1	none (no result: Wnt act, MITF TRPM1 HTS)
C/C=C/c1cnc2c(c1)C(=O)N([C@@H](C)CO)C[C@H](C)[C@@H](CN(C)C(=O)CN1CCOCC1)O2	none (no result: Wnt act, MITF TRPM1 HTS)
